Paper PMC4336329 (PLoS ONE, 2015)
The whole screen tested about 310,000 compounds, of which about 14,000 (4.5%) showed an effect of 50% or more. Effects have a minus sign here. This excerpt belongs to a sample that is enriched for strong results.

What follows are compounds tested against human ether-à-go-go-related gene (hERG) potassium channel (human, UniProt Q12809) (assay: primary screen, population patch clamp on CHO cells stably expressing hERG; higher = less effect of the substance).
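Also: peak tail current of the secondary pulse compared with the same well before compound.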

Chain of human ether-à-go-go-related gene (hERG) potassium channel (Q12809 whole entry, looked up): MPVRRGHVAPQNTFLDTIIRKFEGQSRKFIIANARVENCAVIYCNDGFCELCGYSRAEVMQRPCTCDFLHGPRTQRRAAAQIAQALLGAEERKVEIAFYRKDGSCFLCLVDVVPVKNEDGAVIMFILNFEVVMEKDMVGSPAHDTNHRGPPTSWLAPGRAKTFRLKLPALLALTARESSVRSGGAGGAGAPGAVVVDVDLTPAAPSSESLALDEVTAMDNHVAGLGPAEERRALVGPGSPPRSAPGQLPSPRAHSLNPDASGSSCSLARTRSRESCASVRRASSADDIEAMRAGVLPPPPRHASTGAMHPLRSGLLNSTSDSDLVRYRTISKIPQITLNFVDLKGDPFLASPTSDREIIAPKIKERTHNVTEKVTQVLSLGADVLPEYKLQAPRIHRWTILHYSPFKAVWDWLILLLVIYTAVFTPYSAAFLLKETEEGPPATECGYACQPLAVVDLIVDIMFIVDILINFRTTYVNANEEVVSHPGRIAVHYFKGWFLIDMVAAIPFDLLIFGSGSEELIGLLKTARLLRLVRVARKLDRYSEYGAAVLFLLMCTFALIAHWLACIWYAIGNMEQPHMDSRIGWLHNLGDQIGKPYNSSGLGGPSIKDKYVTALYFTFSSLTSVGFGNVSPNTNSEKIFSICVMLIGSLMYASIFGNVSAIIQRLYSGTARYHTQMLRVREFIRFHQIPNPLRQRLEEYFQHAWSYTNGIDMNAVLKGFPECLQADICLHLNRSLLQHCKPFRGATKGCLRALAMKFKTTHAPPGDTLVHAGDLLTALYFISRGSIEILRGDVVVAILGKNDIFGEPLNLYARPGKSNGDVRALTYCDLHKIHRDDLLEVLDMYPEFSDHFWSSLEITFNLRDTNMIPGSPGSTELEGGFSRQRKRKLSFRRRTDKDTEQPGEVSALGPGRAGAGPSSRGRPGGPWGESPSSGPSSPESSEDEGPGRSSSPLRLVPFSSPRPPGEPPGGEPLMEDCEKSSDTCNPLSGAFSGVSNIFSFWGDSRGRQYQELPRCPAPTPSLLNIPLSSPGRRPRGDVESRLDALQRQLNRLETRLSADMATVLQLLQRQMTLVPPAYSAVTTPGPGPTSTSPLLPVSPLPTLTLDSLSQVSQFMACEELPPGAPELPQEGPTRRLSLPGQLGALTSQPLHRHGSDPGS

| SMILES | hERG current change (%, negative = inhibition) at 10uM [%] |
| --- | --- |
| O=C(c1ccc(F)cc1)N1CCC(C(=O)N2CCN(S(=O)(=O)c3cccc([N+](=O)[O-])c3)CC2)CC1 | -34.5 |
| COc1ccccc1CN1CCCC(C(=O)N2CCCCC2)C1.O=C(O)C(=O)O (stereo not shown) | 10.6 |
| Cc1[nH]c(=O)[nH]c1C(=O)CCCCC(=O)O | -57.7 |
| O=C(NCc1ccccc1)C12CN(Cc3ccccc3)CC1C(c1ccc([N+](=O)[O-])cc1)=NO2 (stereo not shown) | -67.1 |
| Cl.Oc1cccc(C(O)CNCc2ccc(OCc3ccc(Cl)cc3Cl)cc2)c1 (stereo not shown) | 7.89 |
| O=C(CN1CCN(c2ccc(O)cc2)CC1)Nc1ccc(-c2ccccc2)cc1 | -5.1 |
| Cn1c(CN2CCCCC2)nc2cc(NC(=O)c3cccs3)ccc21 | -31.2 |
| Cc1ccc(C)c(NC(=O)[C@@H]2CCCN2S(=O)(=O)c2ccccc2F)c1 | 10.9 |
| COc1cccc(CCN2CCC(CNS(=O)(=O)c3cc(-c4cc(C)no4)ccc3OC)CC2)c1 | -74.9 |
| Cc1cc(C)nc(SC2c3cccc4cccc(c34)C2NS(=O)(=O)c2ccccc2)n1 (stereo not shown) | -4.8 |
| C=CCNC(=O)CN1CCC(O)(c2ccccc2)CC1 | 4.87 |
| Cc1cccc(OCC(O)CN2C(C)(C)CC(O)CC2(C)C)c1C (stereo not shown) | -51.3 |
| OCC1(Cc2ccccc2)CCCN(C2CCCC2)C1 (stereo not shown) | -8.01 |
| c1ccc2cc(OCCN3CCCC3)ccc2c1 | -33.1 |
| CC12CCC(=O)N1C(C(=O)NCc1ccc(Cl)cc1Cl)CS2 (stereo not shown) | -0.564 |
| Cc1ccc2cc(CN(CCCN(C)C)C(=O)NCc3ccccc3)c(=O)[nH]c2c1C | -34.1 |
| CC(=O)c1c(C)[nH]c(C(=O)COc2ccc3c(C)cc(=O)oc3c2)c1C | 7.54 |
| O=C(CN1CCC(n2nnc3cc(C(F)(F)F)ccc32)CC1)Nc1ccc2c(c1)CCC2 | 1.83 |
| COc1ccc(Cn2nnc3c(=O)[nH]c(C(=O)NCCc4ccc(F)cc4)nc32)cc1OC | 7.28 |
| CCN1CCN(c2ccc(S(=O)(=O)N3CCOCC3)cc2NC(=O)/C=C/c2ccc([N+](=O)[O-])cc2)CC1 | -71.8 |
| CCCC(=O)N1CCN(c2ccc(NC(=O)c3ccc(Br)o3)cc2)CC1 | -8.1 |
| CCCCc1cc(=O)oc2cc(OCC(=O)N3CCc4ccccc43)ccc12 | 6.81 |
| O=C(CN1C(=O)c2cccc3cccc1c23)NCc1ccc2c(c1)OCO2 | -13.2 |
| Cc1ncc(CN2CCCC(C(=O)c3sccc3C)C2)s1 (stereo not shown) | 24.7 |
| Cc1c(C)c2ccc(OC(C)C(=O)NCCc3c[nH]c4ccccc34)cc2oc1=O (stereo not shown) | -2.3 |

| SMILES | hERG current change (%, negative = inhibition) at 10uM [%] |
| --- | --- |
| O=C(CCNC(=O)c1ccccc1Cl)Nc1nc(-c2ccccc2Cl)cs1 | -7.92 |
| Cc1cc(S(=O)(=O)Nc2ccc3c(c2)COC3=O)ccc1F | 7.2 |
| COc1ccc(C(c2nnnn2Cc2ccccc2)N2CCN(C(=O)c3ccco3)CC2)cc1OC.Cl (stereo not shown) | -19.9 |
| O=C(c1ccc(Cl)cc1)N1N=CCC1(O)c1ccc(Cl)cc1 (stereo not shown) | 15.7 |
| C=CCN1CC2(c3ccccc3)CN(CC=C)CC(c3ccccc3)(C1)C2=O | -19.3 |
| Fc1ccc(-n2cc(CNCCc3ccncc3)c(-c3ccccc3Cl)n2)cc1 | -75.2 |
| Cc1ccc(Oc2cc(NN3CCCCC3)c([N+](=O)[O-])cc2[N+](=O)[O-])c([N+](=O)[O-])c1 | -10.3 |
| CC1(C)CC2CC(C)(CN2S(=O)(=O)c2ccc(F)cc2F)C1 (stereo not shown) | -11.8 |
| O=C(Nc1nc(-c2ccccc2)cs1)c1ccc2c(=O)n3c(nc2c1)CCCCC3 | -23.8 |
| CN(C)/C=N/c1[nH]ncc1C#N | 16 |
| Cl.O=C(CN1CCN(c2ccc(F)cc2)CC1)N1CCC(Cc2ccccc2)CC1 | -30.3 |
| COc1ccc(CCNC(=O)c2ccc(N3CCCC3=O)cc2)cc1OC | 15.3 |
| Cc1cccc(CSCCNC(=O)CSCc2ccc([N+](=O)[O-])cc2)c1 | -47.8 |
| COC(=O)CCC(=O)N(C)CC1CCCN(CCc2cccc(C(F)(F)F)c2)C1 (stereo not shown) | -61.9 |
| COc1ccc(CNC(=O)C2CCCN(S(=O)(=O)N3CC(C)CC(C)C3)C2)c(OC)c1 (stereo not shown) | -6.97 |
| Cc1[nH]c2ccccc2c1Cc1nnc(SCC(=O)NCc2ccco2)o1 | 4.19 |
| Cc1cc(Cl)ccc1OCC(=O)Nc1nc(-c2cccs2)cs1 | 15.6 |
| CC(C)OCCCn1c(=O)c2ccccc2n2c(CCC(=O)O)nnc12 | 29.3 |
| Cc1n[nH]c(C)c1N1C(=O)c2cccc3c(N4CCCCCC4)ccc(c23)C1=O | -21.5 |
| CN(C)S(=O)(=O)c1ccc(C(=O)OCc2ccc(C#N)cc2)cc1 | -11.1 |
| CN1CCN(C(=O)OC2c3nccnc3C(=O)N2c2ccc(Cl)cn2)CC1 (stereo not shown) | 13.9 |
| C[n+]1c2n(c3ccccc31)N=C(c1cc(C(C)(C)C)c(O)c(C(C)(C)C)c1)CS2.[Br-] | -77.6 |
| COc1cc(OC)cc(C(=O)OCC(=O)NCc2ccc3c(c2)OCO3)c1 | 12.9 |
| CCOC(=O)c1cc(NC(=O)c2ccc(C)cc2)c(=O)oc1C(F)(F)F | -2.5 |
| CCCCCCCC[n+]1cccc(C(=O)N(CC)CC)c1.[Br-] | 13 |

| SMILES | hERG current change (%, negative = inhibition) at 10uM [%] |
| --- | --- |
| Cn1c(SCc2cnc(-c3ccccc3)s2)nnc1C1COc2ccccc2O1 (stereo not shown) | -1.06 |
| Cc1ccc(-n2c(O)c(C=NCc3ccccn3)c3ccccc3c2=O)cc1 | -3.79 |
| Cc1ccc(NC(=S)N(CCN(C)C)Cc2cc3cccc(C)c3[nH]c2=O)cc1 | -55.6 |
| Cc1ccc(N(C(=O)c2nsc(Cl)c2Cl)C(C(=O)NC2CCCC2)c2ccc(O)cc2)cc1C (stereo not shown) | 9.52 |
| Cc1ccc(NC(=O)CN(C)S(=O)(=O)c2cccc3cccnc23)c(C)c1 | 4.3 |
| O=C(Cc1cn(Cc2cccc(Cl)c2)c2ccccc12)N1CCCC1 | -50 |
| Cc1[nH]c(=O)[nH]c1C(=O)CCCCC(=O)OCC(=O)Nc1ccccn1 | 12.3 |
| CC(C)OCCCn1c(=N)c(C(N)=S)cc2c(=O)n3ccccc3nc21 | -81.5 |
| CCn1c(SCC(=O)Nc2oc(-c3ccccc3)c(-c3ccccc3)c2C#N)nnc1-c1cc(OC)cc(OC)c1 | -5.33 |
| O=C(CSc1nc2ccccc2c(=O)n1Cc1ccco1)N1CCCCCC1 | -76.4 |
| Cc1nc2ccc(NC(=O)CS(=O)(=O)c3ccc(F)cc3)cc2s1 | -7.44 |
| Cc1ccc(-n2nc3c(=O)n(CC(=O)NCCC4=CCCCC4)nc(C)c3c2C)cc1 | 2.08 |
| Cc1ccc(-c2cnc(SCC(=O)N3CCCc4ccccc43)n2C)cc1 | -50.8 |
| CCOC(=O)c1cnc2ccc(OCC)cc2c1N1CCN(C)CC1.Cl | -47.8 |
| O=C1C=C(Nc2ccc(Cl)cc2)CC(c2ccco2)C1 (stereo not shown) | -1.85 |
| CCN(CC)CCCNC(=O)c1cn(-c2cccc(OC)c2)c(=O)c2ccccc12 | -68.5 |
| Cc1ccccc1S(=O)(=O)Cc1ccc(C(=O)NCCN(CC(C)C)CC(C)C)o1 | -43.6 |
| CCOC(=O)C1(Cc2cccc(F)c2)CCN(Cc2ccon2)CC1 | 3.48 |
| CC(=O)Nc1ccc(OC(=O)Oc2ccc(NC(C)=O)cc2)cc1 | 0.315 |
| S=C(Nc1cccc(Cl)c1)NC1CC2CCCC(C1)N2C1CCCC1 (stereo not shown) | 19 |
| O=C(NCc1ccncc1)/C(=C\c1ccc(F)cc1)NC(=O)c1ccccc1 | -70.9 |
| CC(=O)c1cccc(OCC(=O)N2CCN(c3ccc(C(F)(F)F)cn3)CC2)c1 | -16.3 |
| Cc1ccccc1Nc1nc(N)nc(CCl)n1 | 10.5 |
| CC(=O)Nc1ccc(S(=O)(=O)N2CCCN(S(=O)(=O)c3ccc(NC(C)=O)cc3)CC2)cc1 | -0.406 |
| CCCCC(=O)NC1(C(F)(F)F)C(=O)Nc2c1c(=O)n(C)c(=O)n2C (stereo not shown) | -4.15 |

| SMILES | hERG current change (%, negative = inhibition) at 10uM [%] |
| --- | --- |
| CCCCCOC(=O)C1=C(C)NC(=O)NC1c1ccc(N(C)C)cc1 (stereo not shown) | 12.5 |
| O=c1c2ccccc2nc2n1C(CSc1ccc(F)cc1)CS2 (stereo not shown) | -33.3 |
| Cc1ccc(-n2[nH]c(C)c(C=Nc3ccc(S(=O)(=O)N4CCOCC4)cc3)c2=O)c(C)c1 | -7.6 |
| COc1nc(NC2CCCCC2)nc(N2CCCCCC2)n1 | 4.84 |
| Nc1c(C(=O)NCC2CCCO2)c2nc3ccccc3nc2n1-c1ccccc1 (stereo not shown) | 2.35 |
| O=C(O)C1CC=CCC1C(=O)Nc1ccc(Oc2ccc(Cl)cc2)cc1 (stereo not shown) | 7.55 |
| C=CCn1c(SCn2nnc3ccccc3c2=O)nc2scc(-c3cccs3)c2c1=O | -5.21 |
| COc1ccc(-c2cc(C(=O)Nc3ccccc3F)on2)cc1 | 23.3 |
| O=C(CN(Cc1ccccc1)C(=O)c1ccco1)NCc1ccc(F)cc1 | -31.6 |
| COc1ccccc1N1CCN(CCN(C(=O)c2ccc(F)cc2)c2ccccn2)CC1.Cl | -78.8 |
| CCc1ccc(-c2cc(C)no2)cc1S(=O)(=O)N1CCN(c2ccc(C(C)=O)cc2)CC1 | -4.32 |
| CS(=O)(=O)Nc1ccc(C2=NN(C(=O)c3cccc(F)c3)C(c3cccs3)C2)cc1 (stereo not shown) | -53.8 |
| CCN(C)Cc1c(C(=O)N2CCc3ccccc3C2)nc2ccc(Cl)cn12 | -31.1 |
| O=C1CC(N2CCN(C/C=C/c3ccccc3)CC2)C(=O)N1Cc1cccs1 (stereo not shown) | -74.8 |
| CC(C)CN1CCN(Cc2cccn2-c2ccccn2)CC1CCO (stereo not shown) | -55.9 |
| COc1ccc(C(=O)C2CCCN(Cc3c(C)[nH]c4ccccc34)C2)c(OC)c1 (stereo not shown) | -70.1 |
| CC/C(=N\NC(=O)c1ccc(-c2ccccc2)cc1)C12CC3CC(CC(C3)C1)C2 | 0.121 |
| COc1cc(C(=O)Nc2ccc3c(c2)Cc2ccccc2-3)cc(OC)c1OC | 0.538 |
| COc1ccc(/C(C)=N/NC(=O)CNC(=O)c2ccncc2)c(OC)c1 | 3.47 |
| COc1ccc(C(=O)NCC(=O)N2CC=C(c3ccccc3)CC2)cc1OC | -37.9 |
| CN1CCN(C2Cc3ccccc3Sc3cc(C(F)(F)F)ccc32)CC1.O=C(O)/C=C\C(=O)O (stereo not shown) | -70.2 |
| COc1ccccc1C(=O)NCCC(=O)N1CCCCCCC1 | 4.61 |
